60 molecules from PubChem BioAssay AID430 (Sanford-Burnham Center for Chemical Genomics, 2006) can be followed below.

Screen size: about 63,000 compounds; about 1,100 (1.7%) were called active. Shown is part of a subset that was picked to be rich in actives. Entries with a potency or affinity are not part of this list. Values without a mark were called inactive. No stated cut-off is given here; in the data, active means cytotoxicity above about 50%; inactive means the rest.

A short description of the test: HPDE-C7 pancreatic duct cell viability loss – fluorescence, HTS (AID 430).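 Further: cells exposed to compound for 48 hours before viability readout; 0% = vehicle and 100% = reference cytotoxic drug.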 The following applies: HPDE-C7 pancreatic duct cells viability, at 10 µM, active compounds read high.
Regarding `Cc1cc(Nc2ccc3ccccc3c2)n2ncnc2n1`, the cytotoxicity is -0.5%.
Then `O=C(NCc1ccccn1)c1ccc(=O)oc1`, with 0.8%.
As for `COc1cccc2sc(Nc3nnc(-c4ccccc4Cl)o3)nc12`, the cytotoxicity is 52.9% (active).
Then `Cc1cccc(Cn2c(SCCN3CCOCC3)nc3c2c(=O)n(C)c(=O)n3C)c1`, with -7.8%; and `CCC(C)(C)n1nnnc1C(c1cc2ccc(OC)cc2[nH]c1=O)N1CCc2ccccc21` (stereo not given), with 50.8% (active).
As to `CC(=O)Nc1ccc(S(=O)(=O)NC(CC(=O)N(C)Cc2ccccc2)C(C)C)cc1` (stereo not given), the cytotoxicity was -7.1%.
Then `COCC(=O)Nc1cc(OC)c(Cl)cc1OC`, with -1.4%; and `COc1cc(NC(=O)Nc2ccccc2)c(OC)cc1NC(=O)CN1CCCCC1`, with 6.1%.
With `Cc1occc1C(=O)Nc1cccnc1`, the cytotoxicity is -15.1%.
For `CCSC1=C(C#N)C2(CCCCC2)C(C#N)=C(N)N1`, the cytotoxicity was -4.6%.
The figure for `CCOC(=O)C1=C(N)n2c(s/c(=C\c3cccnc3)c2=O)=C(C(=O)OCC)C1c1cccnc1` (stereo not given) is -31.3%.
In the case of `O=C(C1CCN(c2nnc(-n3cccc3)s2)CC1)N1CCN(Cc2ccc3c(c2)OCO3)CC1`, the cytotoxicity was -3.5%.
Then `O=C(O)C1CCCCC1C(=O)Nc1ccc2c(c1)CCC2` (stereo not given), with -13.4%; and `CCN(c1cccc(C(F)(F)F)c1)S(=O)(=O)c1ccc2c(c1)CCN2C(=O)C1CC1`, with -11.3%; and `Cc1nnc2sc(-c3csc4c3CCCC4)nn12`, with -4.3%.
Consider `CC(=O)OCCNc1cc(N2CCN(C)CC2)c2noc3c2c1C(=O)c1ccccc1-3`, for which the cytotoxicity was 7.3%.
Then `CCS(=O)(=O)N1CCCC(C(=O)NCc2ccc3c(c2)OCO3)C1` (stereo not given), with -13.3%; and `Cc1cccn2c(=O)c3cc(C(=O)NCCN4CCOCC4)c(=N)n(CCc4ccccc4)c3nc12`, with 4.4%.
Then `O=S1(=O)C=C(Sc2nc3ccccc3s2)c2ccccc21`, with 109% (active).
The figure for `Cc1cc(N2C(=O)C(=O)/C(=C(/O)c3ccccc3)C2c2cccc(Br)c2)no1` (stereo not given) is 3.2%; for `Oc1c(CN2CCOCC2)cc(COCc2ccccc2)c2cccnc12` it is 60.7% (active); for `CCC(C)n1cnc2c(c1=O)c1nc3ccccc3nc1n2Cc1ccc2c(c1)OCO2` (stereo not given) it is 26.8%.
As for `CN(C)S(=O)(=O)n1cnc(-c2ccccc2)c1-c1ccccc1`, the cytotoxicity is -7.9%.
The figure for `CC(=O)C1=C(C)N=c2s/c(=C/c3ccc4c(c3)OCO4)c(=O)n2C1c1ccc(N(C)C)cc1` (stereo not given) is -3.5%; for `O=C(Nc1ccc2c(c1)OCO2)C(c1ccc(Cl)cc1)N1CCC2(CC1)OCCO2` (stereo not given) it is 4.2%; for `Cc1cc(O)c(-c2n[nH]c3c2C(c2cccc(O)c2)N(Cc2cccnc2)C3=O)cc1Cl` (stereo not given) it is 8%.
For the molecule `O=C(c1ccccc1F)N1CCN(c2cccc(C(F)(F)F)c2)CC1`, the cytotoxicity is -5%.
On to `c1ccc(-c2cc(-c3nc(-c4cccnc4)no3)c3ccccc3n2)cc1`, for which the cytotoxicity was -11.7%.
For the molecule `CS(=O)(=O)Nc1ccccc1C(=O)Nc1cccc(Cl)c1`, the cytotoxicity is 5.3%.
The figure for `CC(C)Oc1ccccc1C1CC(=O)Nc2cc3c(cc21)OCCO3` (stereo not given) is 56.4% (active); for `COc1ccc(CNC(=O)C2CC(c3ccc(F)cc3)=NO2)cc1` (stereo not given) it is 1%.
For the molecule `Clc1ccc(OCCn2ccnc2)c(Cl)c1`, the cytotoxicity was -13.9%.
The figure for `CCOc1ccccc1C(=O)N1CCN(c2cccc(Cl)c2)CC1` is 62.2% (active).
The figure for `CC1CN(C2CCCCC2)c2nc3c(c(=O)[nH]c(=O)n3C)n2C1` (stereo not given) is -2%; for `Cc1ccc2c(c1)c1c(n2CC(O)Cn2c(C)nc3ccccc32)C(=O)CCC1` (stereo not given) it is -12.3%; for `CCN(CC(=O)Nc1ccccc1C(=O)OC)S(=O)(=O)c1ccc(OC)cc1` it is 1.1%.
Then `CCCn1cnc2cc(NCc3cccc(OC)c3O)ccc21`, with 5.7%.
For `Cc1cc(O)c(-c2cc(C(=O)Nc3ccc(S(=O)(=O)N4CCOCC4)cc3)[nH]n2)cc1C`, the cytotoxicity was 1%.
On to `Cc1nc(SCC(=O)N2CCN(c3ccccc3)CC2)c2oc3ccccc3c2n1`, for which the cytotoxicity was 48.5%.
Regarding `c1ccc2[nH]c(-c3ccnc4ccccc34)nc2c1`, the cytotoxicity is 3%.
Consider `COc1ccc2[nH]c(=O)c(CN(Cc3nnnn3Cc3ccco3)C3CCCCC3)cc2c1`, for which the cytotoxicity is 24.6%.
Then `Cc1nc(SCc2c(F)cccc2Cl)c2c(=O)n(C)c(=O)n(C)c2n1`, with -26.2%.
For the molecule `CCOC(=O)N1CCN(C(=O)CSc2nnc(Cc3cccn3C)n2CCc2ccccc2)CC1`, the cytotoxicity is -10.2%.
Then `COc1cccc(C(=O)/C=C/Nc2cc(C)ccc2O)c1`, with 65.2% (active); and `Nc1cc(N)cc(-c2nc3ccccc3o2)c1`, with 18.2%.
For `CCOC(=O)c1sc(NC(C)=O)c(C(=O)OCC)c1C`, the cytotoxicity is 4.3%.
With `C=CCn1c(NC(=O)c2ccccc2Cl)c(C#N)c2nc3ccccc3nc21`, the cytotoxicity is 17.3%.
As for `CC1CCCCN1S(=O)(=O)c1ccc(C(=O)Nc2nnc(-c3ccccc3Cl)o2)cc1` (stereo not given), the cytotoxicity was 57.4% (active).
With `CCCCN(C)S(=O)(=O)c1ccc(C(=O)Nc2nnc(CSC)o2)cc1`, the cytotoxicity was 11.6%.
Consider `Cc1nc(N)sc1-c1csc(Nc2ccccc2)n1`, for which the cytotoxicity was 36.2%.
The figure for `Cc1cc(OCCCCCNCCO)ccc1Cl` is 18.7%; for `O=C(O)C1CCN(C(=O)c2ccccc2C(=O)N2CCC(C(=O)O)CC2)CC1` it is -9.9%; for `Cc1ccc(C(=O)N2CCN(c3cccc(Cl)c3)CC2)cc1C` it is 36.8%.
Consider `CCCCCC(=O)Nc1ccc2oc(-c3cncc(Br)c3)nc2c1`, for which the cytotoxicity was -3.1%.
Then `COc1ccc(CNC(=O)CSc2nnc(C)s2)cc1`, with -6.3%; and `c1ccc(-c2cc(N3CCCCC3)ncn2)cc1`, with -3.8%.
Then `COc1ccccc1-n1nnnc1SCc1ccccc1`, with -13.8%.
As to `N#Cc1ccc(NC(=O)Nc2ccc(Cl)cc2)cc1`, the cytotoxicity is 57.7% (active).
Take `COc1ccc(-c2nnc(-c3cccs3)o2)cc1OC`: the cytotoxicity is -10.3%.
The figure for `CCc1nnc(NC(=O)c2cccc(OC)c2)s1` is -1.7%.
